Test results published in PubChem BioAssay AID605 (National Center for Advancing Translational Sciences (NCATS), 2007).
Hit rate of the full screen: of about 71,000 compounds, about 35 (0.05%) were called active. Calls follow the shape of the dose curve; as a rule, active = well fitted curve in the direction sought with a large enough effect; inconclusive = small, poorly fitted or top-dose-only effect, or effect the other way; inactive = flat fitted curve, though single readings scatter. Only a sample is shown.

target: tRNA threonylcarbamoyladenosine biosynthesis protein TsaE (Escherichia coli (strain K12)) (UniProt P0AF67); assay: qHTS Assay for Inhibitors of YjeE; details: purified YjeE enzyme, qHTS inhibition assay
Experimental: NIH Molecular Libraries Screening Centers Network [MLSCN]
NIH Chemical Genomics Center [NCGC]
Assay Provider: Eric Brown, McMaster University
YjeE is an essential E.coli protein of unknown function that binds adenosine diphosphate (ADP). A complex of YjeE and BODIPY Texas Red-labeled ADP probe (Invitrogen, catalog number A22359) is incubated with library members. Inhibitors of YjeE-ADP binding are detected by a decrease in the fluorescence polarization (FP) of the fluorophore. Purified YjeE was supplied by Chand Mangat and Eric Brown, McMaster University.
NCGC Assay Protocol Summary:
2 uM probe/10 uM YjeE in columns 1, 2, 5-48. Titration of ADP control (from 40 mM, then 1:2) pin-transferred to top half of column 2. Column 1 and bottom half of column 2 are neutral.
Two and a half uL of reagents were dispensed to 1536-well Greiner black plates. Compounds and controls (20 nL) were transferred via Kalypsys PinTool. The plates were incubated for 15 min at room temperature, and then read on ViewLux (Perkin-Elmer) High-throughput CCD imager using BODIPY polarization filter set and 30 seconds exposure time. During dispense, reagent bottle was kept submerged into 4 deg C water bath and all liquid lines were covered with aluminum foil to minimize probe and protein degradation.
Keywords: NIH Roadmap, MLSCN, MLI, MLSMR, qHTS, NCGC, YjeE

outcome, inactive:
Oc1ccc(O)c2c(O)cccc12
Cc1ccc(S(=O)(=O)NC(=O)N2CCCC(C)(C)C2)cc1
C=CCOC(=O)COCCC(C)C
CCC1=C/C(=C\c2ccc3c(c2)OCO3)C(=O)S1
COC(=O)N1CCC[C@@]2(CCN(C(=O)NC(C)C)C2)C1
O=S(=O)(NCc1ccccc1Cl)c1cnc[nH]1
CCCCn1c(SCC(=O)N2CCC(C(=O)OCC)CC2)nc2cc(S(N)(=O)=O)ccc21
CCCC(Cl)CCCC(Cl)CCC(Cl)CCC(Cl)CCC(Cl)CCCC(Cl)CCC (stereo not given)
Nc1ccccc1N
N[C@@H](C(=O)O)c1ccc(P(=O)(O)O)cc1
CC(=O)OC(C(=O)NCCc1ccccc1)c1cccnc1 (stereo not given)
COCc1[nH]nc2c1C(C1C=CCCC1)C(C#N)=C(N)O2 (stereo not given)
O=C(c1csnn1)N1CCC[C@@]2(CCN(Cc3nccs3)C2)C1
COc1cc(Cl)c(C)cc1NC(=O)CSc1nnc(-c2ccco2)n1CC(C)C
O=C(Nc1cccc(F)c1)N1CC2(CCN(C(=O)c3csnn3)CC2)C1
Cc1cccc(CNc2cc(-c3ccccc3Cl)ncn2)c1
COC(=O)[C@@H]1[C@H]2C[C@H]3c4[nH]c5cc(OC)ccc5c4CCN3C[C@@H]2C[C@@H](OC(=O)c2cc(OC)c(OC)c(OC)c2)[C@@H]1OC
CCOc1ccccc1NC(=O)C1CCN(S(=O)(=O)c2c(C)nn(C)c2C)CC1
C=CCN1C(=O)C(O)(CC(=O)c2ccc(Cl)cc2)c2ccccc21 (stereo not given)
CS(=O)(=O)N1CCCC(C(=O)N2CCOCC2)C1 (stereo not given)
Clc1ccccc1-c1cc(NCCN2CCOCC2)ncn1
CCc1cc2c(=O)c(-c3ccon3)c(N)oc2cc1OC
CCn1c(SCC(=O)Nc2cc(C)ccc2C)nnc1-c1cnccn1
CC1=C(C(=O)OCc2ccccc2)C(c2ccc(C(F)(F)F)cc2)NC(=O)N1CCCCCC(=O)O (stereo not given)
COC(=O)[C@@]1(C)C=C[C@@H](Cc2ccccc2)N1C(C)=O
O=C(Cn1cc(C(=O)c2cccs2)c2ccccc21)NCc1cccs1
O=C(c1cnccn1)N1CCC[C@@]2(CCN(Cc3ccncc3)C2)C1
COC(=O)CCCCCN1C(=O)NC(c2ccc(-c3ccccc3)cc2)C(C(=O)OCc2ccccc2)=C1C (stereo not given)
Cc1ccc(Br)cc1
O=C1CC(N2CCN(C(c3ccccc3)c3ccccc3)CC2)C(=O)N1 (stereo not given)
CCOc1ccc(C(=O)N(Cc2ccc(N(C)C)cc2)C2CCS(=O)(=O)C2)cc1 (stereo not given)
C/C(=C\C(=O)c1ccccc1)Nc1cccc(O)c1
Cc1cc2nc3c(=O)[nH]c(=O)nc-3n(C[C@H](O)[C@H](O)[C@H](O)CO)c2cc1C
O=C(O)c1ccc(C(=O)c2ccccc2C(=O)O)cc1C(=O)O
Cc1ccc(-c2c3c(=O)n(C)c(=O)n(C)c3cn2-n2cnnc2)cc1
C=CC(=O)OCCOCCOCCOCCOC(=O)C=C
CCOc1ccc2c(c1)cc(CN(C(=O)CC)C1CCCCC1)c1nnnn12
Cc1nc2cnc(N3CCNCC3)nc2n(Cc2ccc(F)cc2)c1=O
COc1ccc2c(=O)cc(-c3ccccc3)oc2c1O
C=CCn1c(SCc2csc(C)n2)nc2scc(-c3ccc(C)o3)c2c1=O
C=CC(=C)CCC=C(C)C
Cc1ccc(NC(=O)N2CCC(C(=O)NCc3ccc(F)cc3)CC2)cc1
O=C(NCc1ccccc1)[C@H]1C[C@@H]1[C@H](NP(=O)(c1ccccc1)c1ccccc1)c1ccccc1
O=C1C(c2[nH]c3ccccc3c2O)=Nc2ccccc21
COc1c(C)c2c(c(O)c1C/C=C(\C)CCC(=O)O)C(=O)OC2
Fc1ccc2nc(-c3ccccc3)nc(SCc3nnc(-c4ccccc4)o3)c2c1
Cc1cc(Cl)ccc1OCC(=O)Oc1c(Cl)c(Cl)c(Cl)c(Cl)c1Cl
CCN(CC)CCCCn1c(-c2ccccc2)nc2c(N3CCOCC3)nc(C)nc21
CCNC(=O)CCc1nc(-c2ccc(C(C)(C)C)cc2)no1
c1cncc(CNc2ccnc(-c3ccc4c(c3)OCO4)n2)c1
Cc1cc(C)c2c(c1)c(C)cc1nnc(SCC(=O)NCc3ccco3)n12
Cc1ccc(-c2noc(-c3ccccc3C(=O)NCC3CCCO3)n2)cc1 (stereo not given)
c1ccc2c(c1)-c1ccccc1C2N1CC2CCC(CC2)C1
CCC(=O)Nc1ccc(C(=O)Nc2ccc3c(c2)C(=O)N(CC2CCCO2)C3=O)cc1 (stereo not given)
CSCC[C@H](NC(=O)NCc1cccs1)C(=O)O
Cc1cccn2c(=O)c3cc(C(=O)N4COCC4(C)C)n(C)c3nc12
CCC[C@@H]1C[C@@]1(CCC)[C@@H](NC(=O)c1ccccc1)c1ccc(C(=O)OC)cc1
Cc1nc(CNS(=O)(=O)c2ccc(Oc3ccccc3)cc2)cs1
O=C(c1csnn1)N1CCC2(CCN(Cc3nccs3)CC2)CC1
CC1(C)CCCC2=C1CC1C(=O)N(c3ccccc3)C(=O)C1C2 (stereo not given)
COc1ccc(-c2cc(C(=O)NC(C(=O)O)C(C)C)c(C)o2)cc1OC (stereo not given)
Cc1ccc(-c2nnn(CC(=O)N(CCO)C(C(=O)NC(C)(C)C)c3ccncc3)n2)cc1 (stereo not given)
Cc1ccc(NC(=O)CCNS(=O)(=O)c2ccc3c(c2)oc(=O)n3C)cc1C
CCC/C=C(\CCC)C(NC(=O)Cc1ccccc1)c1ccc(C(=O)OC)cc1 (stereo not given)
O=C1CC(c2cccc(Br)c2)C2=C(CCCC2=O)N1 (stereo not given)
COc1ccc(-c2nc3cnc(Oc4ccccc4)nc3n(Cc3cccs3)c2=O)cc1
Oc1c(CN2CCOCC2)ccc(CN2CCOCC2)c1O
CC(=O)CSc1nnc(CSc2ncccn2)n1C1CCCCC1
CCN1CCN(C(=O)CN(C)S(=O)(=O)c2ccc(OC)cc2)CC1
CCOc1ccc(S(=O)(=O)n2ccnc2)c2ccccc12
